The values below come from the supplement of paper PMC10849652.

About 7,900 targets were measured; listed, in parts, are those with a hit and a random draw of the rest. About 0.6% of all pairs of compound and target were hits. A number with no mark means an inactive call.

UniProt P11388, sequence (P11388 whole entry, looked up): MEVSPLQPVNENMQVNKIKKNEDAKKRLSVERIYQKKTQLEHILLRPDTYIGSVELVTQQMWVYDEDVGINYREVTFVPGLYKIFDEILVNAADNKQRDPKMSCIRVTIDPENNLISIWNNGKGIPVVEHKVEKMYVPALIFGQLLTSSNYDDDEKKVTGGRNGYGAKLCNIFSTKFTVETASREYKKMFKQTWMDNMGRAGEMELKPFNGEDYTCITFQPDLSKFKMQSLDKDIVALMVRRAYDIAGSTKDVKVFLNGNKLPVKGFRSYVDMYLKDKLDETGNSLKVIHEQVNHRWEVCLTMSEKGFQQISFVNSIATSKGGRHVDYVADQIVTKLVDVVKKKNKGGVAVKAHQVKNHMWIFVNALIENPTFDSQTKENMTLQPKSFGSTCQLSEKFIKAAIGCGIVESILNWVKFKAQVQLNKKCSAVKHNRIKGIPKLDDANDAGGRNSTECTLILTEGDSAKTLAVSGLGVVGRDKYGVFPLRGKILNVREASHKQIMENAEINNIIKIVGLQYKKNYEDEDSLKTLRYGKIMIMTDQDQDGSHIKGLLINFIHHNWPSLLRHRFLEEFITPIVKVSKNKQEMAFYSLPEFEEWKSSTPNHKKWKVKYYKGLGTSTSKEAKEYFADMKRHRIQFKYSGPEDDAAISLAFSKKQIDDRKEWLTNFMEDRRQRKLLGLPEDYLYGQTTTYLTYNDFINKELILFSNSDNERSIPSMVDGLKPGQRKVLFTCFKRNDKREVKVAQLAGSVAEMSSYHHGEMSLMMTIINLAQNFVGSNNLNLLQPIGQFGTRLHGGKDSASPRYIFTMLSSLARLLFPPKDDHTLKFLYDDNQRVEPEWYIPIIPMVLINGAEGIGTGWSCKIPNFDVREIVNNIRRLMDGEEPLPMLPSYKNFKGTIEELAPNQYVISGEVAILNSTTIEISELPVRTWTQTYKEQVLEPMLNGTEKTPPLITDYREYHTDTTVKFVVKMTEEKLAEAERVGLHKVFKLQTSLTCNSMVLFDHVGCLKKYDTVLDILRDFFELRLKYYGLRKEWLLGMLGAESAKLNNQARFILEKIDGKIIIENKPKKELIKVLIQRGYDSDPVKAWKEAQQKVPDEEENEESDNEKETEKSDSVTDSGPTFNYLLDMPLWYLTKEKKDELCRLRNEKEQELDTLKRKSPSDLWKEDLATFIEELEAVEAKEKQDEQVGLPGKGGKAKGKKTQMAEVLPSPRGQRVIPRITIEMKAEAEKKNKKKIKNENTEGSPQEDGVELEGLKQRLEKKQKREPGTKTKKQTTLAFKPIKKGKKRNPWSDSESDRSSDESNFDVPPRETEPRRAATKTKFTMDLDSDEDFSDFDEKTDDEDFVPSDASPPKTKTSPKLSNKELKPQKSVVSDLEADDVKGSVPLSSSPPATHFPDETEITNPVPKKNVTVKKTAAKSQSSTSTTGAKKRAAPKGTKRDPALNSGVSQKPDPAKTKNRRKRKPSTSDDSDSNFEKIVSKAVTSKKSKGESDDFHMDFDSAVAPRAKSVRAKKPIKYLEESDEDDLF
UniProt P21796, sequence (P21796 whole entry, looked up): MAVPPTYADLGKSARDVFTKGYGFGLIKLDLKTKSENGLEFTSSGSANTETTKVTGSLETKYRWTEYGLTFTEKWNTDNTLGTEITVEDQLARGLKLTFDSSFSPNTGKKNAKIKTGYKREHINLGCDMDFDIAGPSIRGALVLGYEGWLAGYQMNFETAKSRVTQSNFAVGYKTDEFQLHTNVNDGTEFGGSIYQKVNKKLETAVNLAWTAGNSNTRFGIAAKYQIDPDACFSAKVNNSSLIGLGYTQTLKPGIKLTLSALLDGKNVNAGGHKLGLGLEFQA
UniProt Q9UID3, sequence (Q9UID3 whole entry, looked up): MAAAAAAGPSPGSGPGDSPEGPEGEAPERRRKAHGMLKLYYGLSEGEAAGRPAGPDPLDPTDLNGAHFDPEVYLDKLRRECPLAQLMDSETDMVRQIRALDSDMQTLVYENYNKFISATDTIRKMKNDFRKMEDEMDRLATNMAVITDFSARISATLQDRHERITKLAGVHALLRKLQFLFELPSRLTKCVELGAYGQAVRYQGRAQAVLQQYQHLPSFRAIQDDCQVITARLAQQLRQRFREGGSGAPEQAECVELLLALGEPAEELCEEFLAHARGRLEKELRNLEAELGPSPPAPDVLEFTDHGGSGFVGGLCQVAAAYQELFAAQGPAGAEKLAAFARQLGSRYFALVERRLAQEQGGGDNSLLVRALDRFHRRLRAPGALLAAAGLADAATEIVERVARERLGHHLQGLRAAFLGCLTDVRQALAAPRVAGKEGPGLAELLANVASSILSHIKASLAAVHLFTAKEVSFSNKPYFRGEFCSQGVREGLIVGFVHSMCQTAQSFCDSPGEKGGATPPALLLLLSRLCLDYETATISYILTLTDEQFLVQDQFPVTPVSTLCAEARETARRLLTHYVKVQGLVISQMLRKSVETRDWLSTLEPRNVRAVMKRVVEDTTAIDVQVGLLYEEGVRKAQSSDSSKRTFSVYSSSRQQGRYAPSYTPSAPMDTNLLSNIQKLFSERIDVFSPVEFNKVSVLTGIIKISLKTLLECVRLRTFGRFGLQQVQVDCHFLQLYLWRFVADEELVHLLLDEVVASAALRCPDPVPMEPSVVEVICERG
UniProt Q15629, sequence (Q15629 whole entry, looked up): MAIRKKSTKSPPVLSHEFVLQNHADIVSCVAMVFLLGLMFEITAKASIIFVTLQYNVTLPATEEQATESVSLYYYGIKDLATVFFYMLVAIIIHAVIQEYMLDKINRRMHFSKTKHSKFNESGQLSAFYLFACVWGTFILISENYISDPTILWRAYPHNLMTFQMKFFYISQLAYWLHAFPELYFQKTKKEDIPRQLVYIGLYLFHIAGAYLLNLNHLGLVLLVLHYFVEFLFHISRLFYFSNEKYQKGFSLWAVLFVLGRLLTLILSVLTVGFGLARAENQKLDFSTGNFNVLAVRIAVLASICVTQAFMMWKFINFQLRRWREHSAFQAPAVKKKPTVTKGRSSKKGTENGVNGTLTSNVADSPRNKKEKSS
UniProt O75717, sequence (O75717 whole entry, looked up): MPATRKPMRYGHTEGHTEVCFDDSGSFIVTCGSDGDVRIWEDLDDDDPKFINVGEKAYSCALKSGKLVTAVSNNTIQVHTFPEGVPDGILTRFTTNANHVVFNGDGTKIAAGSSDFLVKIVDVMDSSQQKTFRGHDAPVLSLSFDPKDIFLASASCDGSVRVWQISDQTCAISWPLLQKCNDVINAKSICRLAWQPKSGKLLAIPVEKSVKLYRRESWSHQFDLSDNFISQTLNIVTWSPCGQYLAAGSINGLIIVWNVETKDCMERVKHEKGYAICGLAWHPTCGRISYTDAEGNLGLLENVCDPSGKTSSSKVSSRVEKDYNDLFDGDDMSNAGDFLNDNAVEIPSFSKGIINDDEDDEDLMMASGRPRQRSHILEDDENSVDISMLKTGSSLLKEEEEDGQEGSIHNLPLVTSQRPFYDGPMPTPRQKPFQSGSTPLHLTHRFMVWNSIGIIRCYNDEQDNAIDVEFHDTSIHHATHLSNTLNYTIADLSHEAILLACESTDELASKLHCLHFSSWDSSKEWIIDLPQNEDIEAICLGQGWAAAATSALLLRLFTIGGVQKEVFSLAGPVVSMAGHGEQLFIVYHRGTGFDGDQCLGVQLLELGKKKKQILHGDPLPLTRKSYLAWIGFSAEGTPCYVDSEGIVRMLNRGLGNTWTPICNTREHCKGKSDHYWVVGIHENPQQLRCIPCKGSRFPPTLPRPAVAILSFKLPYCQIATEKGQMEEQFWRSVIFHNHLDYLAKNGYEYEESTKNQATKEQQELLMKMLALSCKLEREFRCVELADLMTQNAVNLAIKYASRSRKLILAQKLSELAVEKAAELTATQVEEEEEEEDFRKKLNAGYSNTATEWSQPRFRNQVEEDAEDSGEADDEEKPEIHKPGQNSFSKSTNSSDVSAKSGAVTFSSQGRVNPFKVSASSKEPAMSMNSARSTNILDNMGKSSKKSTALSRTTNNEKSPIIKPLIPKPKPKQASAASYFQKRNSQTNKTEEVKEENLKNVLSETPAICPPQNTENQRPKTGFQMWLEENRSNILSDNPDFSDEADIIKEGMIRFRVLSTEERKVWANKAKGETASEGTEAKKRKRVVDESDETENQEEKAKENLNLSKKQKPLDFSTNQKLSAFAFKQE
UniProt Q9NQH7, sequence (Q9NQH7 whole entry, looked up): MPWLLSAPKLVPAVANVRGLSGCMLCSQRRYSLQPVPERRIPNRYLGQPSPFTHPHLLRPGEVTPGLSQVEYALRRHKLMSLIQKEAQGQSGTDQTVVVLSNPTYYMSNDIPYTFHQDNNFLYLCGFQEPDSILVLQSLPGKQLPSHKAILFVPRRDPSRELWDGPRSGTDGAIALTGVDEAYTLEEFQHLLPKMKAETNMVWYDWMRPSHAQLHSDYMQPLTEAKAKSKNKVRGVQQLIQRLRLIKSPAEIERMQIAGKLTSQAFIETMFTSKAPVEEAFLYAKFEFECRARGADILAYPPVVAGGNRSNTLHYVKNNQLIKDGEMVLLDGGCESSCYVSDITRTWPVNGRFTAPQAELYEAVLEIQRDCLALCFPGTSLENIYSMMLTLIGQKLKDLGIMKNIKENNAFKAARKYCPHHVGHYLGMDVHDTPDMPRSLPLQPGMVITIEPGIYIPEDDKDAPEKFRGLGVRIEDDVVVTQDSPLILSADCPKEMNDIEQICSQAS
UniProt Q9UL33, sequence (Q9UL33 whole entry, looked up): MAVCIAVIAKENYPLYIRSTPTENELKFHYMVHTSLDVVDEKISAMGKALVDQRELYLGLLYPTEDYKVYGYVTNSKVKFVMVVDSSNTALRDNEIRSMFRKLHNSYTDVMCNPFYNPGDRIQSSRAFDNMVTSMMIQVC
UniProt Q96AJ9, sequence (Q96AJ9 whole entry, looked up): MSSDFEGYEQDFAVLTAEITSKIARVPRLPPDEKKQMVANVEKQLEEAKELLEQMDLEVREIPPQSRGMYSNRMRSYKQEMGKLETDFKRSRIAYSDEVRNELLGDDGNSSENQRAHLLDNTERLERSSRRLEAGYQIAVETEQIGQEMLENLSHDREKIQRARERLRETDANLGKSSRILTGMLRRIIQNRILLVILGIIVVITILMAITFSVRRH
UniProt Q9UDW1, sequence (Q9UDW1 whole entry, looked up): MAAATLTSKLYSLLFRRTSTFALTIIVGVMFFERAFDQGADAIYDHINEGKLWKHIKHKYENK

Compound in one assay: O=C(CCCCCCNC(=O)c1cnc(N(c2ccccc2)c2ccccc2Cl)nc1)NO [citarinostat]
The assay is described as follows: log2 fold change, soluble protein after heating vs DMSO (PISA); higher = thermal stabilisation; K562 cells, 10 uM, 30 min; active = over 0.2 and 3.5 SD of the protein, either way, in both replicates (recomputed). A digest of the protocol: (§1)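 Values are thermal stability changes relative to control samples and are taken from duplicates. They are stated as log2 fold changes. Before quantification by TMTpro 16plex LC-MS/MS with equalised channel sums, K562 cells at 2×10^6 cells/mL were treated with 10 μM compound for 30 min, heated in aliquots for 3 min across 48°C-58°C, pooled, extracted in PBS with 0.5% NP-40 at 4°C, and centrifuged at 21,000xg for 90 min to give the soluble supernatant.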
In the case of USP34 (UniProt Q70CQ2), the log2 fold change is 0.123.
The same measure, in the same setting: next, USP14 (UniProt P54578): 0.051.
Regarding VPS51 (UniProt Q9UID3), the log2 fold change was -0.002.
With UBE2J1 (UniProt Q9Y385), the log2 fold change was 0.041.
Still for that read-out and setting: the value for UBE3D (UniProt Q7Z6J8) was 0.012.
In the case of TRAM1 (UniProt Q15629), the log2 fold change is -0.083.
On to TOP2A isoform 4 (UniProt P11388), for which the log2 fold change was -0.112.
Still for that read-out and setting: next, XPNPEP3 (UniProt Q9NQH7): -0.007.
Still for that read-out and setting: the value for TRAPPC2L (UniProt Q9UL33) was 0.031.
For XPO5 (UniProt Q9HAV4), the log2 fold change is 0.068.
Still for that read-out and setting: next, WDHD1 (UniProt O75717): 0.176; VDAC1 (UniProt P21796): 0.039.

Compound in a further assay: O=C(O)c1ccc2c(c1)nc(Nc1cccc(Cl)c1)c1ccncc12 [silmitasertib]
Described as above. The gist of the method: as §1
In the case of VTA1 (UniProt Q9NP79), the log2 fold change is 0.023.
Still for that read-out and setting: the value for UBE4B isoform 4 (UniProt O95155) was 0.042; that for USO1 isoform 2 (UniProt O60763) was 0.059; that for VPS16 (UniProt Q9H269) was 0.009.
Regarding WAPL isoform 3 (UniProt Q7Z5K2), the log2 fold change was 0.067.
Regarding VTI1A (UniProt Q96AJ9), the log2 fold change is 0.051.
VPS8 (UniProt Q8N3P4): the log2 fold change is 0.078.
On to UFL1 (UniProt O94874), for which the log2 fold change was 0.029.
Still for that read-out and setting: the value for UTP4 (UniProt Q969X6) was 0.064; that for UTP14A (UniProt Q9BVJ6) was 0.128.
On the same count and under the same terms, the value for UGGT1 (UniProt Q9NYU2) was 0.01.
For the target VPS18 (UniProt Q9P253), the log2 fold change was 0.005.
Same read-out and setting: the value for UBA6 was -0.004; that for TMEM161A (UniProt Q9NX61) was -0.023; that for TNFRSF10A (UniProt O00220) was 0.028.
Still for that read-out and setting: the value for TRMT61A (UniProt Q96FX7) was 0.099.
Consider TRAPPC8 (UniProt Q9Y2L5), for which the log2 fold change is 0.07.
As for UBE2S (UniProt Q16763), the log2 fold change is 0.069.
Still for that read-out and setting: next, UBE2E3 (UniProt Q969T4): -0.016.
Consider UCHL5 (UniProt Q9Y5K5), for which the log2 fold change was 0.04.
Consider VTI1B (UniProt Q9UEU0), for which the log2 fold change was 0.114.
In the case of TNPO1 (UniProt Q92973), the log2 fold change is 0.025.
Same read-out and setting: the value for UQCR10 (UniProt Q9UDW1) was -0.003.
The same measure, in the same setting: next, TMEM87B (UniProt Q96K49): 0.096.
Take USP34 (UniProt Q70CQ2): the log2 fold change was 0.045.
Same read-out and setting: next, USP14 (UniProt P54578): 0.007.
With VPS51 (UniProt Q9UID3), the log2 fold change was 0.068.
On the same count and under the same terms, the value for UBE2J1 (UniProt Q9Y385) was 0.042.
As for UBE3D (UniProt Q7Z6J8), the log2 fold change was 0.067.
Same read-out and setting: next, TRAM1 (UniProt Q15629): 0.066; TOP2A isoform 4 (UniProt P11388): 0.255.
The same measure, in the same setting: next, XPNPEP3 (UniProt Q9NQH7): -0.004.
On the same count and under the same terms, the value for TRAPPC2L (UniProt Q9UL33) was 0.037; that for XPO5 (UniProt Q9HAV4) was -0.003.
As for WDHD1 (UniProt O75717), the log2 fold change is 0.025.
In the case of VDAC1 (UniProt P21796), the log2 fold change was -0.015.

Compound in the next assay: O=C1NC(=O)C(c2cnc3ccccn23)=C1c1cn2c3c(cc(F)cc13)CN(C(=O)N1CCCCC1)CC2
The description is as above. A digest of the protocol:
as §1
As to VTA1 (UniProt Q9NP79), the log2 fold change was -0.076.
On to UBE4B isoform 4 (UniProt O95155), for which the log2 fold change is -0.082.
As for USO1 isoform 2 (UniProt O60763), the log2 fold change is -0.035.
In the case of VPS16 (UniProt Q9H269), the log2 fold change was 0.122.
The same measure, in the same setting: next, WAPL isoform 3 (UniProt Q7Z5K2): -0.148; VTI1A (UniProt Q96AJ9): -0.01; VPS8 (UniProt Q8N3P4): -0.006.
On the same count and under the same terms, next, UFL1 (UniProt O94874): -0.013; UTP4 (UniProt Q969X6): 0.06.
With UTP14A (UniProt Q9BVJ6), the log2 fold change is 0.082.
Same read-out and setting: next, UGGT1 (UniProt Q9NYU2): -0.025; VPS18 (UniProt Q9P253): 0.023; UBA6: -0.046.
The same measure, in the same setting: next, TMEM161A (UniProt Q9NX61): -0.009; TNFRSF10A (UniProt O00220): -0.069.
Still for that read-out and setting: next, TRMT61A (UniProt Q96FX7): 0.293.
For the target TRAPPC8 (UniProt Q9Y2L5), the log2 fold change is -0.016.
Same read-out and setting: next, UBE2S (UniProt Q16763): -0.106.
Consider UBE2E3 (UniProt Q969T4), for which the log2 fold change was 0.023.
Same read-out and setting: the value for UCHL5 (UniProt Q9Y5K5) was -0.084; that for VTI1B (UniProt Q9UEU0) was 0.054; that for TNPO1 (UniProt Q92973) was -0.021.
Same read-out and setting: the value for UQCR10 (UniProt Q9UDW1) was -0.067; that for TMEM87B (UniProt Q96K49) was -0.032.
As for USP34 (UniProt Q70CQ2), the log2 fold change was -0.008.
On to USP14 (UniProt P54578), for which the log2 fold change is -0.029.
Same read-out and setting: the value for VPS51 (UniProt Q9UID3) was 0.022.
On the same count and under the same terms, the value for UBE2J1 (UniProt Q9Y385) was -0.375 (active).
Same read-out and setting: the value for UBE3D (UniProt Q7Z6J8) was -0.032; that for TRAM1 (UniProt Q15629) was 0.025.
Take TOP2A isoform 4 (UniProt P11388): the log2 fold change is 0.296.
For the target XPNPEP3 (UniProt Q9NQH7), the log2 fold change is -0.02.
Still for that read-out and setting: next, TRAPPC2L (UniProt Q9UL33): -0.047; XPO5 (UniProt Q9HAV4): -0.022.
Still for that read-out and setting: the value for WDHD1 (UniProt O75717) was -0.107; that for VDAC1 (UniProt P21796) was -0.019.
